In the library only some 12% were active in any assay of this set; here they are far more common.
G9a inh: inhibitors of human histone lysine methyltransferase G9a | G9a H3K9 monomethylation, AlphaScreen, 2 h | 8.8% of 350,000 active | Q96KQ7 | Potency, µM (top dose mostly 102 µM), for inactives: at the top dose activity, negative = inhibition, hits mostly inhibitors | AID 504332; further: on the % scale 0 is the no-effect control and ±100 the full control effect; nearly all actives have a fitted effect of over 75% in size
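Signal arises when biotinylated H3K9 peptide, once monomethylated, bridges streptavidin donor and antibody-captured acceptor beads. Enzyme at 20 nM was preincubated 15 min with test compounds; peptide 500 nM and SAM 20 uM then reacted for 2 h.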
HP1b chromo inh: inhibitors of HP1-beta chromodomain binding to methylated histone tails | 0.56% of 390,000 active | AlphaScreen HP1-beta / biotin-H3K9me3 peptide binding | P83916 | Potency, µM (titrated, usually from 114 µM), without a hit: at the top dose activity change, negative = inhibition, hits mostly inhibitors | AID 540317; further: nearly all actives have a fitted effect of over 70% in size
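Compound inhibition of the preformed complex between 50 nM HP1-beta and 50 nM biotinylated H3K9me3 peptide was read by AlphaScreen. Buffer was PBS pH 7.4 with 0.01% Tween-20. Incubations ran 30 min at room temperature, with 10 ug/mL donor/acceptor beads.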
JMJD2A Tudor inh: blocks the human JMJD2A Tudor domain | AlphaScreen JMJD2A-Tudor / H3K4me3 peptide binding | Potency, µM (series often up to 114 µM), inactives show at the highest dose activity change, negative = inhibition, hits mostly inhibitors | 4.4% of 390,000 active | AID 504339; further: on the % scale 0 is the no-effect control and ±100 the full control effect; nearly all actives have a fitted effect of over 50% in size
PLK1 PBD block: blocks phosphopeptide binding to human PLK1 polo-box domain; P53350; Plk1 PBD binding of FITC phosphopeptide, fluorescence polarization; Potency, µM, inactives show max response, negative = inhibition, hits mostly inhibitors; 2.8% of 360,000 active; AID 720504; further: series mostly up to about 57 µM; on the % scale 0 is the no-effect control and ±100 the full control effect; nearly all actives have a fitted effect of over 65% in size
Target sequence (P53350 whole entry, looked up, the tested form may be a part): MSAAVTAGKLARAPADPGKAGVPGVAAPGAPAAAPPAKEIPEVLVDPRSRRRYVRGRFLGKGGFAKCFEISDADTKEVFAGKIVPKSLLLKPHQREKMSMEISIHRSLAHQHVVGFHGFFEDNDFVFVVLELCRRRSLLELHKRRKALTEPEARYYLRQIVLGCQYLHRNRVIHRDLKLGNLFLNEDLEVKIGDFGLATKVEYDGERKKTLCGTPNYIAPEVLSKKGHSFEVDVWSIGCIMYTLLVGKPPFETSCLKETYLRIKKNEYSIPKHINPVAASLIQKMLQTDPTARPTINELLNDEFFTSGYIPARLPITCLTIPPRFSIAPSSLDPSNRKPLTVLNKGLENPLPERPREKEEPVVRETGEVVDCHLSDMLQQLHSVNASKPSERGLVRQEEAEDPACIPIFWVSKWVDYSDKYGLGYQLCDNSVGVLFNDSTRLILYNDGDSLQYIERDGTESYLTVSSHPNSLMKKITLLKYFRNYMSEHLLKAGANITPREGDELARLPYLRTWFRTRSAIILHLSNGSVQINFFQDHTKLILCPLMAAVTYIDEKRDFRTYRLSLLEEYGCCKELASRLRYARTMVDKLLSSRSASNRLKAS
Sfp inh: Sfp phosphopantetheinyl transferase inhibition; Q9F4F7; Potency, µM, for the others: largest response in the series, negative = inhibition, most hits filed as inhibitors; Biochemical Sfp PPTase activity, qHTS; 3.5% of 310,000 active;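 further: the enzyme is Sfp with the accession as filed and its product quenches rhodamine fluorescence; 0% = enzyme reaction without inhibitor and -100% = no enzyme wells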
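Sfp 15 nM + cpd, 15 min RT; start w/ rhodamine-CoA 5 uM, BHQ-2-YbbR 12.5 uM (final); 50 mM Hepes pH 7.6, 10 mM MgCl2, 0.01% NP-40, 0.01% BSA; read 525/598 nm at 0 and 30 min.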
BAZ2B inh: BAZ2B (human) inhibition; 4.4% of 360,000 active; Potency, µM (doses to about 114 µM), without a hit: top-dose activity change, negative = inhibition, usual class: inhibitors; Q9UIF8; AlphaScreen BAZ2B-H3K14Ac peptide displacement; further: on the % scale 0 is the no-effect control and ±100 the full control effect; nearly all actives have a fitted effect of over 60% in size
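In this displacement format the biotinylated H3(5-23) peptide acetylated at Lys14 serves as ligand at 50 nM, with BAZ2B at 50 nM in PBS pH 7.4 containing 0.01% Tween-20. Donor and acceptor beads are 10 ug/mL final.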
The depositor's hits bear a star; ! = a repeat was not active; [ ] = another dose, or the depositor's remark. The call rests on the fitted dose curve; in most records, active means well fitted curve in the direction sought with a large enough effect; inconclusive means small, poorly fitted or top-dose-only effect, or another doubt; inactive means no such curve, though single readings can be large; an effect the other way counts as inactive or inconclusive. Potency means the concentration at half of the fitted maximal effect.

O=[N+]([O-])c1ccc(Nc2ccccc2O)c2nonc12 was read as G9a inh inconclusive, HP1b chromo inh inconclusive, JMJD2A Tudor inh 50.1µM*, PLK1 PBD block -14.4%, Sfp inh -0.4% and BAZ2B inh inconclusive.
For C=CCn1c(SCC(=O)Nc2c(C)n(C)n(-c3ccccc3)c2=O)nc2scc(-c3ccccc3)c2c1=O the results were G9a inh -48.6%[59 µM], HP1b chromo inh 41.1%, JMJD2A Tudor inh -13.0%[57.1 µM], PLK1 PBD block -10.7%, Sfp inh 16.2% and BAZ2B inh -7.7%.
`O=C(CSCc1cnn(-c2ccccc2)c1-n1cccc1)NCc1ccccc1F` gave G9a inh -35.2%[59 µM], HP1b chromo inh 31.0%, JMJD2A Tudor inh -7.3% and BAZ2B inh -17.7%.
For Cc1ccc(Cl)cc1-n1c(=O)c2sc3ccccc3c2n(CC(=O)NC2CCCC2)c1=O the results were G9a inh -28.3%[59 µM], HP1b chromo inh 40.7%, JMJD2A Tudor inh -9.9% and BAZ2B inh -2.0%.
`COc1ccc(C(=O)C2CCCN(C(=O)CSC)C2)cc1OC` (centres undefined) gave G9a inh 70.8µM*, HP1b chromo inh 30.2%, JMJD2A Tudor inh -11.3%, PLK1 PBD block -11.1%, Sfp inh 7.2% and BAZ2B inh 3.2%.
Screening CCOC(=O)C1CCN(C(=O)CC(C)S(=O)(=O)c2ccc3c(c2)NC(=O)CO3)CC1 (centres undefined) returned G9a inh 70.8µM*, HP1b chromo inh 31.9%, JMJD2A Tudor inh -13.0%, PLK1 PBD block -17.9%, Sfp inh 8.6% and BAZ2B inh -3.3%.
CCN(CC(=O)NCc1cccs1)C(=O)c1ccc(S(=O)(=O)Nc2cccc(C)c2C)cc1 was read as G9a inh 48.0%, HP1b chromo inh 26.9%, JMJD2A Tudor inh -13.1%, PLK1 PBD block 1.0%, Sfp inh 14.7% and BAZ2B inh -4.4%.
Screening Oc1cccc(C(=S)N2CCN(Cc3ccccc3)CC2)c1 returned G9a inh inconclusive, HP1b chromo inh inconclusive, JMJD2A Tudor inh inconclusive, PLK1 PBD block 15µM*, Sfp inh inconclusive and BAZ2B inh -26.6%.
`O=C(CSc1cn[nH]n1)Nc1ccc(O)c(C(=O)O)c1` gave G9a inh 12.6µM*, HP1b chromo inh 25.4%, JMJD2A Tudor inh -19.2%, PLK1 PBD block inconclusive, Sfp inh -4.6% and BAZ2B inh -13.5%.
Screening CCCN1Cc2cccc(C(=O)Nc3cc(Cl)ccc3C)c2C1=O returned G9a inh 5.4%[59 µM], HP1b chromo inh 20.9%, JMJD2A Tudor inh -27.9% and BAZ2B inh -6.2%.
`COc1ccc(OC)c(C2C(C(=O)c3ccc(C)o3)=C(O)C(=O)N2c2cc(C)on2)c1` (centres undefined) gave G9a inh 50.1µM*, HP1b chromo inh -7.9%, JMJD2A Tudor inh inconclusive, PLK1 PBD block 23.8µM*, Sfp inh inconclusive and BAZ2B inh -33.5%.
CCOC(=O)Cc1csc(NC(=O)c2cc(-c3ccncc3)nc3ccccc23)n1 was read as G9a inh -44.3%[12.7 µM], HP1b chromo inh 37.9%, JMJD2A Tudor inh -27.9%, PLK1 PBD block 0.5% and BAZ2B inh -12.1%.
For C/C(=N\NC(N)=S)C1(C)CCCCC1 the results were G9a inh 50.1µM*, HP1b chromo inh -17.0%, JMJD2A Tudor inh 35.5µM*, PLK1 PBD block -12.1%, Sfp inh inconclusive and BAZ2B inh -34.8%.
For C=CCc1ccccc1OCC(O)CN1CCN(Cc2ccc3c(c2)OCO3)CC1 (centres undefined) the results were G9a inh 44.7µM*!, HP1b chromo inh 9.9%, JMJD2A Tudor inh -33.3%, PLK1 PBD block -6.3%, Sfp inh 7.3% and BAZ2B inh 56.2µM*.
Screening O=C(CN1CCN(Cc2ccc(F)cc2Cl)S1(=O)=O)Nc1ccc(F)cc1 returned G9a inh -2.2%[59 µM], HP1b chromo inh 81.9%, JMJD2A Tudor inh 6.6% and BAZ2B inh 0.4%.
For CCC(C)Nc1nc(-c2ccccn2)nc2ccccc12 (centres undefined) the results were G9a inh 16.1%, HP1b chromo inh 45.6%, JMJD2A Tudor inh inconclusive, PLK1 PBD block -1.6%, Sfp inh -12.4% and BAZ2B inh 20.4%.
Screening O=C(/C=C/c1ccc(O)c(O)c1)c1ccccc1O returned G9a inh 12.6µM*, HP1b chromo inh 44.7µM*, JMJD2A Tudor inh 3.55µM*, PLK1 PBD block 10.2%, Sfp inh -10.0% and BAZ2B inh 39.8µM*.
Cn1cccc1Cc1nnc(SCC(=O)NCC2CCCO2)n1C (centres undefined) was read as G9a inh 4.2%, HP1b chromo inh inconclusive, JMJD2A Tudor inh -24.8%, PLK1 PBD block 23.8µM*, Sfp inh -7.5% and BAZ2B inh 2.7%.
`Cc1ccc(CCC(=O)Nc2ccc(S(N)(=O)=O)cc2)o1` gave G9a inh 2.24µM*, HP1b chromo inh 12.8%, JMJD2A Tudor inh -10.2%, PLK1 PBD block -17.6%, Sfp inh 5.01µM* and BAZ2B inh 14.8%.
For COC(=O)c1c[nH]c(=S)n1Cc1ccccc1 the results were HP1b chromo inh 18.1%[57 µM], JMJD2A Tudor inh 2.82µM* and PLK1 PBD block -8.6%.
Screening CCOc1ccc(S(=O)(=O)Nc2cccc(-c3ccc(N4CCCC4)nn3)c2)cc1 returned G9a inh inconclusive, HP1b chromo inh inconclusive, JMJD2A Tudor inh -22.7% and BAZ2B inh -7.1%.
`CN(CC[C@@H](Oc1ccc(-c2ccccc2)cc1)c1ccc(F)cc1)CC(=O)O` gave Sfp inh -21.9%.
`COc1ccc(-c2nnc3n2N=C(c2cc(OC)ccc2OC)CS3)c(OC)c1` gave JMJD2A Tudor inh -9.0% and Sfp inh 1.7%.
Cc1cc(=O)n(C(C)C(=O)N2CCCc3ccccc32)c2c1c(C)nn2-c1ccccc1 (centres undefined) was read as G9a inh 9.8%[59 µM], HP1b chromo inh -15.5%, JMJD2A Tudor inh -15.0% and BAZ2B inh inconclusive.
CCc1noc(C)c1C(=O)OCC(=O)c1ccccc1OC was read as G9a inh -8.2%, HP1b chromo inh 71.7%, JMJD2A Tudor inh 0.0%, PLK1 PBD block -2.8%, Sfp inh -19.8% and BAZ2B inh 22.7%.
For C[C@H]1COC(=O)O1 the results were Sfp inh 31.5%.

Screening data (PubChem)
